# 14-3-3 Bad inh – inhibitors of 14-3-3 zeta/Bad binding, primary screen, biochemical, TR-FRET, bovine 14-3-3 zeta; TR-FRET 14-3-3zeta/Dy647-pBad peptide displacement, 1 h; inhibition, % at 21.7 µM; 0.71% of 220,000 active;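 active means inhibition above about 70%, limit read from the data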;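 further: 0% = full 14-3-3 plus peptide FRET controls and 100% = background without 14-3-3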
# Target sequence (P63103 whole entry, looked up): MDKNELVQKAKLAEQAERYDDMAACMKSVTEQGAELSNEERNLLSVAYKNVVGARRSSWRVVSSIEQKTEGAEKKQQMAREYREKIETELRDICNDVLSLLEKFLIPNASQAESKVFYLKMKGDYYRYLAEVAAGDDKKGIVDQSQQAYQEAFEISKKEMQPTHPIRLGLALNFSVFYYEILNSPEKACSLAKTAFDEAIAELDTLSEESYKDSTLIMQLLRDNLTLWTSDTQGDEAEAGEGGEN
# Mcl-1 Bim block – inhibitors of Bim peptide binding to Mcl-1, primary screen, biochemical, bead-based flow cytometry, multiplex | Bim peptide-Mcl-1 binding | AID 1009, 2008 | Induced myeloid leukemia cell differentiation protein Mcl-1 (Homo sapiens), Q07820 | 0.1% of 190,000 active | inhibition, % at 10 µM; in the data active means inhibition above about 40%;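 further: 0% = no compound tracer wells and 100% = peptide blocker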
# Target sequence (Q07820 whole entry, looked up): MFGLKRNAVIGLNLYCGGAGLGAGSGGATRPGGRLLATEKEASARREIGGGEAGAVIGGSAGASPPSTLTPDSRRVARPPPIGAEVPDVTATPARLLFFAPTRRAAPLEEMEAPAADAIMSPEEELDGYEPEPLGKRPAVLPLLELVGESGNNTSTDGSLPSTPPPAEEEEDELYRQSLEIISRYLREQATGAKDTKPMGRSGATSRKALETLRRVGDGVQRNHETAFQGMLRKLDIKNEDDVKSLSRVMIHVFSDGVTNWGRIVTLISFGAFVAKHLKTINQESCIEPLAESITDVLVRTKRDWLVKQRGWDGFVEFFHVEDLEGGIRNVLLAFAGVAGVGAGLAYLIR
# MCL1 BIM primary – inhibitors of MCL1 binding to BIM-BH3, primary screen, biochemical, fluorescence polarization; inhibition, % at 10.9 µM; 0.68% of 320,000 active; Induced myeloid leukemia cell differentiation protein Mcl-1 (Homo sapiens), Q07820; GST-MCL1 / FITC-Bim-BH3 fluorescence polarization; AID 2057, 2009;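 active means inhibition above the mean inhibition of all tested compounds plus 3 SD, set per campaign, cut at about 40% in these data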;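 further: 0% = DMSO wells and 100% = unlabeled Bim-BH3 peptide control; higher means more loss of mP so more displacement of Bim peptide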
# Mcl1 Bid PPI – Mcl-1/Bid binding inhibitors, primary screen, biochemical, TR-FRET, 1536-well. Induced myeloid leukemia cell differentiation protein Mcl-1 (Homo sapiens), Q07820. inhibition, % at 21.7 µM. TR-FRET Mcl-1/Bid-Dy647 peptide binding. 0.97% of 220,000 active;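 active means compounds that cut the binding signal by more than half at the single screening dose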;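 further: His-tagged Mcl-1 with europium anti-His antibody binding Bid BH3 peptide; 0% = Mcl-1 plus peptide wells and 100% = peptide-only wells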
# Mcl1 Noxa PPI – Mcl-1/Noxa binding inhibitors, primary screen, biochemical, TR-FRET, 1536-well; Induced myeloid leukemia cell differentiation protein Mcl-1 (Homo sapiens), Q07820; TR-FRET Mcl-1/Noxa peptide binding, 2 h; inhibition, % at 21.7 µM; 1.5% of 220,000 active; AID 1022, 2008;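 active means compounds that cut the protein-peptide binding signal by more than 50% relative to plate controls in a single-dose test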;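 further: His-tagged Mcl-1 with rhodamine Noxa BH3 peptide and terbium anti-His antibody; 0% = Mcl-1 plus Noxa peptide wells and 100% = peptide-only wells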
# Active calls of the source: *; x = no result shown; [ ] = dose if it differs, or a comment. Hits are enriched below; roughly 2.5% of the tested compounds scored in any of these assays.
SMILES,14-3-3 Bad inh,Mcl-1 Bim block,MCL1 BIM primary,Mcl1 Bid PPI,Mcl1 Noxa PPI
CCNc1ccc(S(=O)(=O)N(C)C)cc1NCC(=O)Nc1c(F)cccc1F,-4.3,-3.0,3.5,-57.9,-4.4
CNc1ccc(Br)cc(C(=O)/C=C/c2ccc(OC)cc2OC)c1=O,-11.6,22.0,-38.2,-2.5,76.1*
COc1ccc(-c2cc(-c3ccccc3)c(C#N)c(S(C)(=O)=O)n2)cc1,1.8,0.0,-5.2,-8.8,-6.7
CC(=O)Nc1cccc(-c2csc(Nc3ncccn3)n2)c1,8.8,-1.0,x,-29.8,29.1
N=c1sccn1CC(=O)NCCc1ccc(Cl)cc1Cl,14.5,0.0,5.7,41.3,51.2*
COc1cc(/C=C2\SC(=O)N(Cc3ccc(F)cc3)C2=O)cc([N+](=O)[O-])c1O,18.4,3.0,x,21.9,97.3*
CC1(C)Cc2c(sc3ncn(N)c(=N)c23)CO1,4.5,-1.0,8.7,-60.7,10.5
CC(C)(C)CC(=O)O/N=C(\N)c1ccncc1,0.5,-5.0,-1.2,82.0*,4.7
O=C(CSCc1ccc(Cl)cc1)N/N=C/c1ccc(OCC(=O)Nc2ccccc2)cc1,2.9,3.0,4.9,58.1*,6.3
CC1(C)Cc2c(c(-c3ccco3)nc3sc4c(NCC5CCCO5)ncnc4c23)CO1 (configuration not stated),8.6,7.0,1.1,-2.7,50.6*
CC1=CC(C)(C)Nc2ccc(C)cc21,81.0*,0.0,4.2,-12.9,22.5
Cc1cccc(OCCNc2ccc([N+](=O)[O-])cn2)c1,24.9,-5.0,-4.2,-39.3,18.1
Cc1cccc(NC(c2ccc(C)s2)c2ccc3ccc(C)nc3c2O)n1 (configuration not stated),0.9,-4.0,23.2,7.4,67.2*
Fc1ccc(F)c(C2=NNC(=NCC3CCCO3)SC2)c1 (configuration not stated),1.6,-2.0,13.8,17.8,29.9
COc1ccc(NC(=S)NNC(=O)C(C)n2nc(C)c([N+](=O)[O-])c2C)cc1 (configuration not stated),-11.3,0.0,10.6,-6.8,11.1
Cc1cc(C)c2c(=O)n(CC(=O)N3CCC(N4CCCCC4)CC3)sc2n1,17.2,-2.0,17.2,-52.5,46.1
COc1ccc(S(=O)(=O)N2CCN(Cc3c[nH]c4ccccc34)CC2)cc1,-9.3,-2.0,12.1,-13.5,6.4
CCOC(=O)c1c(C)n(-c2ccc(C)cc2)c2c(C(C(C)=O)C(=O)O)c(Br)c(O)c(O)c12 (configuration not stated),3.9,0.0,9.2,-41.7,23.8
COCCn1cc(C(=O)N2CCC(C)CC2)c2c3ccccc3n(C)c2c1=O,18.3,2.0,7.7,95.1*,14.6
CCn1cc(/C=C/C(=O)Nc2ccn(Cc3c(F)c(F)cc(F)c3F)n2)cn1,12.0,-8.0,11.3,7.3,54.1*
c1ccc(-c2ncc(-c3ccn[nH]3)s2)cc1,-1.6,3.0,2.8,0.0,-8.9
O=S(=O)(c1ccc(Cl)cc1)N1CCN(Cc2ccncc2)CC1,x,x,-1.9,x,x
Cc1nn(-c2ccccc2C(=O)O)c(=O)c2ccccc12,82.1*,-4.0,9.9,88.5*,x
O=Nc1c(-c2cccc([N+](=O)[O-])c2)nc2ncccn12,-3.3,x,8.0,-5.5,54.7*
CCC(C)Nc1nc(-c2ccc3c(c2)NC(=O)CO3)cs1 (configuration not stated),80.6*,2.0,-0.7,21.4,14.0
SMILES,14-3-3 Bad inh,Mcl-1 Bim block,MCL1 BIM primary,Mcl1 Bid PPI,Mcl1 Noxa PPI
COc1cc(C)ccc1OCc1cc(C(=O)NC(C)Cn2cncn2)no1 (configuration not stated),x,x,-3.3,x,x
O=C(N/N=C/c1coc2ccccc2c1=O)c1cc(Br)ccc1O,x,x,12.5,x,x
CN1C2C=C3C(C#N)=C(N)C(C#N)(C#N)[C@H](c4c(F)cccc4F)[C@H]3C1CC2 (some centres not stated),-4.7,-1.0,16.7,-66.0,4.2
CC(C)(C)C1CCC(OCC(O)CN2CCN(c3ccccc3)CC2)CC1 (configuration not stated),74.8*,-3.0,3.7,-15.0,6.7
O=C(N/N=C/C=C/c1ccc([N+](=O)[O-])cc1)c1cccs1,46.5,3.0,13.1,76.1*,62.5*
CCOc1ccc(Oc2ccccc2NC(=O)C2=COCCO2)cc1,x,x,-10.8,x,x
CCSC1(SCC)N=C(N)C2(C#N)C(c3ccccc3)NC3=C(CCC3)C12C#N (configuration not stated),-0.8,0.0,25.7,-54.1,-1.0
CC(C)C(C(=O)O)N1C(=O)/C(=C/c2cccn2C)SC1=S (configuration not stated),2.1,-1.0,-164.5,-28.1,38.9
COc1ccc2nc(Nc3ccc4c(c3)OCO4)sc2c1,-4.0,-3.0,4.8,-11.6,9.8
Cc1cc(NC(=O)CCN2C(=O)/C(=C\c3ccccc3)SC2=S)no1,-3.5,x,3.0,-4.7,71.5*
O=C1c2cccc3cccc(c23)C(=O)N1/N=C/c1ccc(O)cc1O,14.8,-3.0,2.5,28.1,59.6*
O=C(Nc1nnc(-c2ccco2)s1)C1CCCCC1,-17.9,-3.0,12.3,55.9*,-8.2
O=C(Nc1ccc2nc(-c3ccco3)c(-c3ccco3)nc2c1)NC1CC1,45.1,21.0,x,29.2,102.3*
Cc1cc(O)ccc1N/C=C(\C#N)c1nc2ccccc2o1,-3.6,-2.0,-5.4,92.7*,27.7
Cc1ccc(CC(=O)Nc2nc3ccccc3[nH]2)cc1C,-4.1,0.0,4.6,-10.6,-32.9
COc1ccc2c(CC(=O)N3CCN(S(=O)(=O)c4cccs4)CC3)coc2c1,0.4,0.0,-7.0,-28.8,27.3
COc1ccc(NC(=O)C(c2cc3c(cc2[N+](=O)[O-])OCO3)N(C)c2ccccc2)cc1 (configuration not stated),-7.4,-5.0,13.0,-72.7,8.0
COc1ccccc1NC(c1cccnc1)c1ccc2cccnc2c1O (configuration not stated),20.7,0.0,17.9,8.0,50.6*
COc1ccccc1NCCC(=O)O,-0.7,x,1.1,-140.8,0.4
CC(C)n1cnc2cc(NCc3ccco3)ccc21,70.4*,0.0,7.1,-53.0,52.0*
O=C(COc1ccc2ccccc2c1)Nc1cccc2c1C(=O)NC2=O,65.6,-3.0,-1.1,59.7*,-119.5
